Data: PubChem BioAssay (NCI)
Compounds without any hit were thinned out: in the full panel of roughly 79,000, 15% have a hit. A number with no mark means an inactive call. Activity calls are given as the source filed them. Cut-off read from the data, not from the text of the source: active = growth inhibition above about 70%; inactive = the rest.

Experiments:
[1] = NCI Yeast Anticancer Drug Screen. Data for the rad50 strain (AID 155);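 note: 0% = growth of vehicle-only cultures of the same strain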; conditions: S. cerevisiae rad50 strain growth inhibition, active compounds read high
Summary of the method: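 Inhibition values express reduced yeast growth in compound-treated cultures relative to vehicle-treated controls.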

[2] = NCI Yeast Anticancer Drug Screen. Data for the mec2-1 strain (AID 157); conditions: S. cerevisiae mec2-1 strain, active compounds read high
Summary of the method: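 Cells of the genetically defined mec2-1 yeast strain are incubated with test compound. Inhibition of growth is calculated against vehicle-treated controls.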

[3] = NCI Yeast Anticancer Drug Screen. Data for the sgs1 mgt1 strain (AID 161);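 note: 0% = growth of cultures given vehicle only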; conditions: S. cerevisiae sgs1 mgt1 strain, active compounds read high
Summary of the method: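 Read-out: growth inhibition vs vehicle controls. Cells: mutant yeast strain deficient in DNA damage repair.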

[4] = NCI Yeast Anticancer Drug Screen. Data for the cln2 rad14 strain (AID 165);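 note: 0% = growth equal to vehicle treated cultures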; conditions: S. cerevisiae cln2 rad14 strain, active compounds read high
Summary of the method: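 The screen exposed genetically defined yeast (cln2 rad14) to test compounds and scored growth inhibition relative to vehicle-treated controls.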

[5] = NCI Yeast Anticancer Drug Screen. Data for the bub3 strain (AID 167); conditions: S. cerevisiae bub3 mutant strain, active compounds read high
Summary of the method: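 Steps: expose the mutant yeast strain to compound; grow alongside vehicle-treated cultures; measure growth; express inhibition against the vehicle cultures.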

[6] = NCI Yeast Anticancer Drug Screen. Data for the mlh1 rad18 strain (AID 175); conditions: S. cerevisiae mlh1 rad18 strain growth inhibition, active compounds read high
Summary of the method: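 Compound-treated yeast growth, normalised to vehicle controls. Strain bears defined DNA repair mutations.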

[7] = at 5.0 µM (retest, dose inferred, filed as 0.5)
[8] = at 50.0 µM (retest, dose inferred, filed as 5.0)

## O=[N+]([O-])c1cc(Cl)ccc1S(=O)(=O)F
[1]; [7]
  growth inhibition: 98% (active)
[1]; [8]
  growth inhibition: 98% (active)
[1]; at 50.0 µM
  growth inhibition: 99.7% (active)
[2]; [7]
  growth inhibition: 98% (active)
[2]; [8]
  growth inhibition: 99% (active)
[2]; at 50.0 µM
  growth inhibition: 99.6% (active)
[3]; [7]
  growth inhibition: 99% (active)
[3]; [8]
  growth inhibition: 99% (active)
[3]; at 50.0 µM
  growth inhibition: 99.5% (active)
[4]; [7]
  growth inhibition: 98% (active)
[4]; [8]
  growth inhibition: 98% (active)
[4]; at 50.0 µM
  growth inhibition: 99.2% (active)
[5]; [7]
  growth inhibition: 98% (active)
[5]; [8]
  growth inhibition: 98% (active)
[5]; at 50.0 µM
  growth inhibition: 99.5% (active)
[6]; [7]
  growth inhibition: 96% (active)
[6]; [8]
  growth inhibition: 98% (active)
[6]; at 50.0 µM
  growth inhibition: 99.5% (active)

## CCCCCCCC(=O)[O][Hg][c]1ccccc1
[1]; [7]
  growth inhibition: 99% (active)
[1]; [8]
  growth inhibition: 99% (active)
[1]; at 50.0 µM
  growth inhibition: 99.5% (active)
[2]; [7]
  growth inhibition: 100% (active)
[2]; [8]
  growth inhibition: 100% (active)
[2]; at 50.0 µM
  growth inhibition: 99.8% (active)
[3]; [7]
  growth inhibition: 100% (active)
[3]; [8]
  growth inhibition: 100% (active)
[3]; at 50.0 µM
  growth inhibition: 99.7% (active)
[4]; [7]
  growth inhibition: 99% (active)
[4]; [8]
  growth inhibition: 99% (active)
[4]; at 50.0 µM
  growth inhibition: 99.5% (active)
[5]; [7]
  growth inhibition: 100% (active)
[5]; [8]
  growth inhibition: 99% (active)
[5]; at 50.0 µM
  growth inhibition: 99.8% (active)
[6]; [7]
  growth inhibition: 100% (active)
[6]; [8]
  growth inhibition: 100% (active)
[6]; at 50.0 µM
  growth inhibition: 99.7% (active)

## Cc1ccc(NCc2ccccc2)cc1[As](=O)(O)O
[1]; [7]
  growth inhibition: -1%
[1]; [8]
  growth inhibition: 97% (active)
[1]; at 50.0 µM
  growth inhibition: 47%
[2]; [7]
  growth inhibition: -2%
[2]; [8]
  growth inhibition: 96% (active)
[2]; at 50.0 µM
  growth inhibition: 12.9%
[3]; [7]
  growth inhibition: -4%
[3]; [8]
  growth inhibition: 67%
[3]; at 50.0 µM
  growth inhibition: 8.3%
[4]; [7]
  growth inhibition: -5%
[4]; [8]
  growth inhibition: 94% (active)
[4]; at 50.0 µM
  growth inhibition: -16.8%
[5]; [7]
  growth inhibition: -2%
[5]; [8]
  growth inhibition: 99% (active)
[5]; at 50.0 µM
  growth inhibition: 41.5%
[6]; [7]
  growth inhibition: -1%
[6]; [8]
  growth inhibition: 99% (active)
[6]; at 50.0 µM
  growth inhibition: 66.3%

## CCOP(=O)(O)C(Nc1ccc(N=Nc2ccccc2)cc1)c1ccc(C(Nc2ccc(N=Nc3ccccc3)cc2)P(=O)(O)OCC)cc1 (stereo not given)
[1]; [7]
  growth inhibition: -4%
[1]; [8]
  growth inhibition: 35%
[1]; at 50.0 µM
  growth inhibition: 54%
[2]; [7]
  growth inhibition: -6%
[2]; [8]
  growth inhibition: 27%
[2]; at 50.0 µM
  growth inhibition: 67.7%
[3]; [7]
  growth inhibition: 3%
[3]; [8]
  growth inhibition: 37%
[3]; at 50.0 µM
  growth inhibition: 86% (active)
[4]; [7]
  growth inhibition: -8%
[4]; [8]
  growth inhibition: -6%
[4]; at 50.0 µM
  growth inhibition: 41.3%
[5]; [7]
  growth inhibition: -5%
[5]; [8]
  growth inhibition: 31%
[5]; at 50.0 µM
  growth inhibition: 57.5%
[6]; [7]
  growth inhibition: -5%
[6]; [8]
  growth inhibition: 31%
[6]; at 50.0 µM
  growth inhibition: 90.1% (active)

## COc1cc(C2c3cc4c(cc3[C@@H](Nc3ccc([N+](=O)[O-])cc3)C3COC(=O)[C@H]23)OCO4)cc(OC)c1O (stereo not given in full)
[1]; [7]
  growth inhibition: 96% (active)
[1]; [8]
  growth inhibition: 96% (active)
[1]; at 50.0 µM
  growth inhibition: 84.4% (active)
[2]; [7]
  growth inhibition: 97% (active)
[2]; [8]
  growth inhibition: 97% (active)
[2]; at 50.0 µM
  growth inhibition: 91% (active)
[3]; [7]
  growth inhibition: 49%
[3]; [8]
  growth inhibition: 98% (active)
[3]; at 50.0 µM
  growth inhibition: 87.7% (active)
[4]; [7]
  growth inhibition: 22%
[4]; [8]
  growth inhibition: 97% (active)
[4]; at 50.0 µM
  growth inhibition: 86.6% (active)
[5]; [7]
  growth inhibition: 54%
[5]; [8]
  growth inhibition: 98% (active)
[5]; at 50.0 µM
  growth inhibition: 87.2% (active)
[6]; [7]
  growth inhibition: 95% (active)
[6]; [8]
  growth inhibition: 96% (active)
[6]; at 50.0 µM
  growth inhibition: 88.5% (active)

## Cc1c(=O)n(O)c2ccccc2[n+]1[O-]
[1]; [7]
  growth inhibition: 4%
[1]; [8]
  growth inhibition: 21%
[1]; at 50.0 µM
  growth inhibition: 4.05%
[2]; [7]
  growth inhibition: 4%
[2]; [8]
  growth inhibition: 31%
[2]; at 50.0 µM
  growth inhibition: 0.75%
[3]; [7]
  growth inhibition: 4%
[3]; [8]
  growth inhibition: 24%
[3]; at 50.0 µM
  growth inhibition: 7.3%
[4]; [7]
  growth inhibition: 4%
[4]; [8]
  growth inhibition: 14%
[4]; at 50.0 µM
  growth inhibition: 32.5%
[5]; [7]
  growth inhibition: 1%
[5]; [8]
  growth inhibition: 16%
[5]; at 50.0 µM
  growth inhibition: 12.6%
[6]; [7]
  growth inhibition: 5%
[6]; [8]
  growth inhibition: 51%
[6]; at 50.0 µM
  growth inhibition: 16.5%

## Cc1sc(Cc2ccccc2)nc1-c1ccc(N=Cc2ccc(N(CCCl)CCCl)cc2)cc1
[1]; [7]
  growth inhibition: 20%
[1]; [8]
  growth inhibition: 95% (active)
[1]; at 50.0 µM
  growth inhibition: 96.2% (active)
[2]; [7]
  growth inhibition: 2%
[2]; [8]
  growth inhibition: 98% (active)
[2]; at 50.0 µM
  growth inhibition: 93.8% (active)
[3]; [7]
  growth inhibition: -108%
[3]; [8]
  growth inhibition: 98% (active)
[3]; at 50.0 µM
  growth inhibition: 96% (active)
[4]; [7]
  growth inhibition: -1%
[4]; [8]
  growth inhibition: 90% (active)
[4]; at 50.0 µM
  growth inhibition: 93.6% (active)
[5]; [7]
  growth inhibition: 2%
[5]; [8]
  growth inhibition: 96% (active)
[5]; at 50.0 µM
  growth inhibition: 89% (active)
[6]; [7]
  growth inhibition: 58%
[6]; [8]
  growth inhibition: 97% (active)
[6]; at 50.0 µM
  growth inhibition: 96.2% (active)

## CC(=O)NC1=C(N(CCCl)CCCl)C(=O)c2ccccc2C1=O
[1]; [7]
  growth inhibition: 20%
[1]; [8]
  growth inhibition: 98% (active)
[1]; at 50.0 µM
  growth inhibition: 99% (active)
[2]; [7]
  growth inhibition: 12%
[2]; [8]
  growth inhibition: 98% (active)
[2]; at 50.0 µM
  growth inhibition: 98.2% (active)
[3]; [7]
  growth inhibition: 18%
[3]; [8]
  growth inhibition: 99% (active)
[3]; at 50.0 µM
  growth inhibition: 98.2% (active)
[4]; [7]
  growth inhibition: -4%
[4]; [8]
  growth inhibition: 96% (active)
[4]; at 50.0 µM
  growth inhibition: 96.2% (active)
[5]; [7]
  growth inhibition: 23%
[5]; [8]
  growth inhibition: 97% (active)
[5]; at 50.0 µM
  growth inhibition: 99% (active)
[6]; [7]
  growth inhibition: 18%
[6]; [8]
  growth inhibition: 98% (active)
[6]; at 50.0 µM
  growth inhibition: 98.9% (active)

## CCC1(O)C(=O)OCc2c1cc1n(c2=O)Cc2cc3cc4c(cc3nc2-1)OCO4 (stereo not given)
[1]; [7]
  growth inhibition: 97% (active)
[1]; [8]
  growth inhibition: 92% (active)
[1]; at 50.0 µM
  growth inhibition: 86.6% (active)
[2]; [7]
  growth inhibition: 98% (active)
[2]; [8]
  growth inhibition: 96% (active)
[2]; at 50.0 µM
  growth inhibition: 86.3% (active)
[3]; [7]
  growth inhibition: 97% (active)
[3]; [8]
  growth inhibition: 96% (active)
[3]; at 50.0 µM
  growth inhibition: 85.2% (active)
[4]; [7]
  growth inhibition: 90% (active)
[4]; [8]
  growth inhibition: 91% (active)
[4]; at 50.0 µM
  growth inhibition: 73% (active)
[5]; [7]
  growth inhibition: 92% (active)
[5]; [8]
  growth inhibition: 89% (active)
[5]; at 50.0 µM
  growth inhibition: 90% (active)
[6]; [7]
  growth inhibition: 93% (active)
[6]; [8]
  growth inhibition: 79% (active)
[6]; at 50.0 µM
  growth inhibition: 92.7% (active)

## O=[N+]([O-])c1ccc([N+](=O)[O-])c2ccccc12
[1]; [7]
  growth inhibition: 37%
[1]; [8]
  growth inhibition: 99% (active)
[1]; at 50.0 µM
  growth inhibition: 86.5% (active)
[2]; [7]
  growth inhibition: 47%
[2]; [8]
  growth inhibition: 99% (active)
[2]; at 50.0 µM
  growth inhibition: 61.7%
[3]; [7]
  growth inhibition: 61%
[3]; [8]
  growth inhibition: 97% (active)
[3]; at 50.0 µM
  growth inhibition: 91.1% (active)
[4]; [7]
  growth inhibition: 82% (active)
[4]; [8]
  growth inhibition: 97% (active)
[4]; at 50.0 µM
  growth inhibition: 67.9%
[5]; [7]
  growth inhibition: 45%
[5]; [8]
  growth inhibition: 95% (active)
[5]; at 50.0 µM
  growth inhibition: 85.7% (active)
[6]; [7]
  growth inhibition: 31%
[6]; [8]
  growth inhibition: 99% (active)
[6]; at 50.0 µM
  growth inhibition: 22.8%
